Source: PubChem (several laboratories)
Compounds with a hit are over-represented: about 3.7% of the library has one in this group of screens.
TIM10 inh = growth inhibitors of isogenic TIM10 control yeast, primary screen, counter-screen for tim10-1 yeast inhibitor project, luminescence, uHTS; 330,000 compounds, 1.4% hits; inhibition, % at 10 µM; S. cerevisiae TIM10 strain growth, BacTiter-Glo luminescence, 24 h;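 active means inhibition of 40% or more at the single tested concentration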;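 further: wild-type TIM10 isogenic control strain grown at permissive 25 °C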
tim23-1 inh = growth inhibitors of tim23-1 mutant yeast, primary screen, luminescence, uHTS; 330,000 compounds, 1.3% hits; inhibition, % at 20 µM; S. cerevisiae tim23-1 growth, BacTiter-Glo luminescence, 24 h;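 active means growth inhibition of the mutant yeast at or above 50%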;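 further: temperature-sensitive mutant grown at 25 °C; plate controls were DMSO-treated mutant yeast for no effect and medium wells lacking yeast for full effect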
PfHsp90 set2 = growth inhibition of PfHsp90-expressing yeast, primary screen, antimalarial PfHsp90 inhibitor project, S. cerevisiae, BacTiter-Glo luminescence, single point, set 2 | BacTiter-Glo ATP, 48 h; yeast lacking PDR1 and PDR3 efflux regulators | inhibition, % at 9.4 µM | 310,000 compounds, 0.32% hits;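 active means every replicate shows inhibition above about 80%, whatever the replicate mean, limit read from the data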;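 further: 0% = DMSO neutral controls and 100% = 20 µM radicicol positive controls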
tim10-1 inh = growth inhibitors of tim10-1 mutant yeast, primary screen, luminescence, uHTS; S. cerevisiae tim10-1 ts strain growth, BacTiter-Glo, 24 h; inhibition, % at 20 µM; 330,000 compounds, 2.2% hits; AID 463190, 2010;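 active means inhibition of at least 40%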;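 further: mutant grown at 25 °C; 0% = DMSO wells with yeast and 100% = wells holding no yeast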
V-ATPase pH = regulators of yeast V-ATPase proton pumping, primary screen, pHLuorin cytosolic pH fluorescence. S. cerevisiae. response, % at 10 µM. 350,000 compounds, 0.37% hits; in the data active means response mostly above about 7.3%, no sharp cut-off; inactive means mostly below about 5.4%; further: actives read high
tim10-1 confirm = growth inhibitors of tim10-1 mutant yeast, confirmation, single concentration, luminescence, S. cerevisiae | inhibition, % at 20 µM | 7,400 compounds, 56% hits | shares compounds with tim10-1 inh | S. cerevisiae tim10-1 ts strain growth, BacTiter-Glo, 24 h | AID 463213, 2010;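 active means inhibition of yeast growth at or above a set limit in either of two repeat tests at 20 µM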;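 further: tim10-1 mutant grown at permissive 25 °C to find synthetic lethal compounds; 0% = DMSO yeast wells and 100% = medium wells without yeast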
tim10 confirm = growth inhibitors of wild-type TIM10 yeast, confirmation, counter-screen for tim10-1 synthetic lethality project, single concentration, luminescence, S. cerevisiae; shares compounds with TIM10 inh; S. cerevisiae tim10 strain growth, BacTiter-Glo luminescence, 24 h; inhibition, % at 10 µM; 4,600 compounds, 63% hits;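 active means inhibition of yeast growth at or above a set limit in either of two replicates at 10 µM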;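 further: this counterscreen used the strain with wild-type TIM10; 0% = yeast with DMSO and 100% = medium wells lacking yeast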
tim23-1 conf = tim23-1 mutant yeast growth inhibitors, confirmation, luminescence, single concentration. AID 463218, 2010. shares compounds with tim23-1 inh. S. cerevisiae tim23-1 growth, BacTiter-Glo luminescence, 24 h. inhibition, % at 20 µM. 4,400 compounds, 83% hits;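 active means inhibition above about 39% in either of two replicate wells at 20 µM, limit read from the data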;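 further: temperature-sensitive tim23-1 mutant grown at 25 °C; 0% = DMSO wells with yeast and 100% = medium wells without yeast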
* marks the source's active call; other numbers are inactive results; . = no result shown.

SMILES	TIM10 inh	tim23-1 inh	PfHsp90 set2	tim10-1 inh	V-ATPase pH	tim10-1 confirm	tim10 confirm	tim23-1 conf
CN1Cc2c(N3CCOCC3)nc3sc(C(=O)c4ccc(Br)cc4)c(N)c3c2CC1(C)C	21.0	57.8*	.	57.7*	-1.8	-16.4	.	52.6*
COC(=O)C1=C(C)OC(N)=C(C#N)C1c1cccnc1 (configuration not stated)	13.8	19.9	17.8	7.8	0.4	.	.	.
CCOC(=O)Cc1csc(NC(=S)NC(=O)CC(C)C)n1	42.3*	55.1*	-28.8	50.4*	-0.2	47.2*	39.1*	55.5*
CCCCNC(=S)NC(=O)c1ccc(Cl)cc1Cl	38.2	54.1*	.	48.7*	3.1	36.5*	.	52.6*
CCOC(=O)CNc1c(-c2ccc(O)cc2)nc2ccc(Cl)cn12	23.9	42.5	-18.4	19.5	-1.3	.	.	.
Cc1ccc(C2CC(C(F)(F)F)n3ncc(C(N)=O)c3N2)cc1 (configuration not stated)	-4.4	10.2	-5.1	2.2	-3.5	.	.	.
CC(C)OC(=O)n1c(=S)oc2ccccc21	47.0*	76.3*	-39.4	53.3*	-0.7	36.8*	26.0	67.3*
CCCCOc1ccc(C(=O)NCC(=O)N2CCN(Cc3ccc4c(c3)OCO4)CC2)cc1	25.4	21.4	.	12.8	-0.5	.	.	.
COc1ccc2nc3oc(C(=O)N4CC(C)CC(C)C4)cc3cc2c1 (configuration not stated)	14.7	53.8*	-13.6	59.3*	0.8	4.8	.	41.1*
O=C(COC(=O)CN1C(=O)c2ccccc2C1=O)NC1CCCCC1	1.7	4.0	25.4	-3.4	0.0	.	.	.
Cc1ccc(NC(=S)NCc2ccc3c(c2)OCO3)cc1C	25.0	33.6	-10.9	23.9	1.8	.	.	.
CC1=C(C(N)=O)C(c2ccccc2[N+](=O)[O-])n2ncnc2N1 (configuration not stated)	12.4	-2.9	-0.6	7.8	4.8	.	.	.
CCC(C)(C)C1CCc2[nH]nc(C(=O)NC3CCCC3)c2C1 (configuration not stated)	38.9	59.2*	5.4	41.7*	-4.9	34.6*	.	57.0*
CN(C)/C=C/C(=O)c1ccccc1	-3.2	-1.3	-1.1	10.6	-2.7	.	.	.
O=C(NC(=S)Nc1cccc(F)c1)c1cccc([N+](=O)[O-])c1	6.2	54.2*	-8.0	48.8*	0.6	3.1	.	51.6*
O=C(N/N=C/c1cc(Cl)cc([N+](=O)[O-])c1O)c1cc(-c2ccccn2)nc2ccccc12	18.6	51.5*	-13.4	45.5*	-2.0	8.8	.	23.1
O=C(CC1CC2CCC1C2)OCC(=O)c1c[nH]c2ccccc12 (configuration not stated)	35.0	51.9*	1.3	41.6*	-2.6	25.6	.	67.6*
O=C(NCc1ccccn1)c1cccc(S(=O)(=O)N2CCc3ccccc32)c1	-5.1	14.3	.	6.8	-3.4	.	.	.
OC(CN1CCN(c2ccccn2)CC1)Cn1c2ccc(Cl)cc2c2cc(Cl)ccc21 (configuration not stated)	-28.4	54.9*	-0.6	47.2*	4.2	20.9	.	-39.5
C/C(=N\Nc1nc2c(s1)CCCC2)c1ccc(Cl)cc1	50.0*	58.2*	-4.5	60.7*	1.6	47.1*	24.2	62.8*
CCNC(=O)O/N=C(\C)c1sc(-c2ccc(Cl)cc2)nc1C	20.8	56.7*	-12.0	60.1*	1.8	53.5*	.	64.2*
COc1ccc(-c2ccc(NC(=O)c3ccco3)cc2)nn1	46.4*	57.3*	64.1	47.2*	-4.0	22.5	29.7	50.9*
CCCCCCCCCCCCCCCC[n+]1cccc2ccccc21	89.2*	96.3*	106.1*	97.6*	10.5	97.9*	-24.0	97.3*
Cc1c(NC(=O)/C(C#N)=C/c2ccc(-c3cc(Cl)ccc3Cl)o2)c(=O)n(-c2ccccc2)n1C	17.0	17.3	-8.9	17.7	1.6	.	.	.
O=C(Cn1cc(COc2ccc(Br)cc2[N+](=O)[O-])nn1)c1ccc(O)cc1	.	.	9.2	.	2.9	.	.	.
SMILES	TIM10 inh	tim23-1 inh	PfHsp90 set2	tim10-1 inh	V-ATPase pH	tim10-1 confirm	tim10 confirm	tim23-1 conf
CCc1ccc(NC(=O)Nc2cccs2)cc1	-3.2	-9.2	-30.1	-22.7	5.3	.	.	.
O=[N+]([O-])c1cccc(NC(=S)N2CCc3ccccc32)c1	24.5	51.0*	-10.8	43.1*	1.6	31.8*	.	48.8*
COc1ccc(/C=N/NC(=O)c2nn(C)cc2Br)cc1CSCc1ccco1	26.1	52.2*	-11.2	44.4*	0.5	20.0	.	47.1*
COc1ccc(C(=O)N/N=C(\C)c2ccc3c(c2)C2C=CCC2C(c2ccccc2)N3)cc1 (configuration not stated)	.	.	-1.7	.	-2.2	.	.	.
Cc1ccc(C(=O)Nc2scc(-c3ccccc3)c2C(=O)O)cc1	81.7*	86.5*	35.2	85.3*	3.6	82.8*	91.4*	87.0*
CCCCCCCCn1c2c(c(=N)c3ccccc31)CCC2	25.5	66.0*	13.5	60.4*	-1.0	51.2*	.	62.5*
O=[N+]([O-])c1ccc(Sc2ccccc2)nc1	-5.0	17.6	-11.8	-1.2	1.8	.	.	.
COc1cccc(CN2CC(C(=O)NCCOc3cccnc3)CCC2=O)c1 (configuration not stated)	-6.3	2.1	6.0	-1.6	-0.4	.	.	.
CS(=O)(=O)c1ccc(N2CCN(S(=O)(=O)c3cccs3)CC2)c([N+](=O)[O-])c1	6.3	8.1	-29.6	14.0	-5.5	.	.	.
N/C(=N\OC(=O)c1ccc(Cl)cc1)c1[nH]ncc1Br	42.5*	59.7*	19.2	65.6*	3.5	62.8*	36.8*	58.6*
Cc1ccc(-c2cn(-c3ccccc3)c(=S)[nH]2)cc1C	47.8*	51.7*	-4.4	46.8*	2.0	21.4	41.5*	48.6*
CCOC(=O)c1sc(-c2ccc(C(F)(F)F)cc2)nc1O	27.1	74.0*	105.8*	45.6*	5.2	16.7	.	32.4
O=C(Nc1cccnc1Cl)C1CCCN(c2ncnc3c2nc2n3CCCCC2)C1 (configuration not stated)	4.3	14.2	-5.2	14.4	-10.9	.	.	.
Cc1cn([C@H]2C[C@H](O)[C@@H](CNCc3cccc(OC4CCCC4)c3)O2)c(=O)[nH]c1=O	.	.	.	.	0.1	.	.	.
